A short description of assay [1]: Wnt pathway potentiators raising nuclear beta-catenin – imaging, WNT3A-conditioned medium, mouse C2C12, NPC library, primary screen (AID 1117326; in the data active = nuclear beta-catenin stimulation mostly above about 4.2%, no sharp cut-off; inactive = mostly below about 10%). The settings on record: stronger effect = higher value.
Assay [2] is described as follows: stimulators of insulin release from INS-1E, primary screen, cell-based, 5 mM glucose, NPC library (AID 1117329;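 active = compound raises insulin release from rat beta cells at 5 mM glucose, no numeric limit stated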). The following applies: rat INS-1E insulin secretion, at 10 µM, stronger effect = higher value.
A short description of assay [3]: growth inhibition of GSK3B-pretreated HCT116 cells – cell-based, CellTiter-Glo, 0.2 to 20 µM (AID 1117336;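 active = compounds lowering colon cancer cell viability after pretreatment blocking the GSK3B kinase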). The following applies: HCT116 viability after GSK3B inhibitor, at 20 µM, stronger effect = higher value.
Assay [4] can be described thus: inhibition of endothelial tube formation, primary screen, imaging, VEGF stimulated, CD31 staining, tube area, NPC library (AID 1117340;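 active = compound that reduces growth-factor-driven endothelial tube area in a mixed cell culture, no cutoff stated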). The following applies: VEGF-stimulated ADSC/ECFC co-culture, at 10 µM, stronger effect = higher value.
Assay [5] in a line: GLP1 release stimulators, primary, NCI-H716, NPC library (AID 1117341;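 active = compound raises GLP1 secretion from the human gut endocrine cells, with no numeric limit stated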). The settings on record: NCI-H716 cells, at 10 µM, stronger effect = higher value.
A short description of assay [6]: HCT116 colon cancer cell growth inhibition, primary screen, CellTiter-Glo luminescence, NPC library (AID 1117342;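 active = compounds that lower survival of HCT116 colon cancer cells in the luminescence readout, no numeric limit stated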). The settings on record: at 20 µM (top of the series).
A short description of assay [7]: reduced SW480 viability measured with CellTiter-Glo, NPC library, primary (AID 1117343;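 active = compounds that lower viability of the colon cancer cells in the luminescence readout, with no numeric limit stated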). The settings on record: CellTiter-Glo luminescence; at 20 µM (top of the series).
Assay [8] is described as follows: NPC library primary testing for decreased DLD-1 cell viability via CellTiter-Glo (AID 1117346;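 active = compounds that lower survival of DLD-1 colon cancer cells in the luminescence readout, no cutoff given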). The following applies: DLD-1 viability, CellTiter-Glo luminescence; at 20 µM (top of the series).
The target in assay [9] is 6-phosphogluconate dehydrogenase, decarboxylating (Homo sapiens) (UniProt P52209). In words: inhibition of human phosphogluconate dehydrogenase – biochemical, recombinant enzyme, NADPH absorbance, primary screen (AID 1159550;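 active = at least 20% inhibition of 6-phosphogluconate dehydrogenase activity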). The following applies: recombinant 6PGD, NADPH absorbance 341 nm; at 10 µM; stronger effect = higher value.
6-phosphogluconate dehydrogenase, decarboxylating (Homo sapiens), sequence (P52209 whole entry, looked up): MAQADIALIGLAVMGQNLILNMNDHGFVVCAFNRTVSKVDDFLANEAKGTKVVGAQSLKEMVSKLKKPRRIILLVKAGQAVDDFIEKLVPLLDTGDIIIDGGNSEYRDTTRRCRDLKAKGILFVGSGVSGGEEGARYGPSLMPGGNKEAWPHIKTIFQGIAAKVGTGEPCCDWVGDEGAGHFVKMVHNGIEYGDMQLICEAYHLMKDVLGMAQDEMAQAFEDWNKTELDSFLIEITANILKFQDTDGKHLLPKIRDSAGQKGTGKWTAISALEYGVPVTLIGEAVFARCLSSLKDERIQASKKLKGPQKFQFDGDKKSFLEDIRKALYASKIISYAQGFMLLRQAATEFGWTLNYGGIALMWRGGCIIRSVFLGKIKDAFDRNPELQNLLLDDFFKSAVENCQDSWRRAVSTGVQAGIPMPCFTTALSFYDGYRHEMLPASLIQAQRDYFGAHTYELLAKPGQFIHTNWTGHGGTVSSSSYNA
Assay [10] is described as follows: modulation of C. elegans fzo-1 (AID 1259413; call rule not given here;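 also: fzo-1 mutant C. elegans worms in liquid wells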). The following applies: C. elegans fzo-1 modulator screen, mean read-out; stronger effect = higher value.
The nature of assay [11]: EMT-state selective cytotoxicity in co-culture – imaging, PC-3E GFP, TEM4-18 mCherry, primary screen (AID 1345086;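 active = compounds killing one labelled cell type while sparing the other, by normalised counts and ratio limits, not self-fluorescent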;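 as to all read-outs here: cells exposed to compound for 72 h before imaging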;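 as to red/green cell ratio (normalised): normalised mesenchymal count divided by normalised epithelial count so high means epithelial killing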). The following applies: PC-3E GFP / TEM4-18 mCherry co-culture, imaging cell counts, at 1 µM; for red/green cell ratio (normalised): actives lie on both sides, counts scaled to control wells, 1 = unselective.
Assay [12] is described as follows: MELAS cybrid and Rieske KO viability enhancers – cell-based, MELAS cybrids, Rieske KO mouse fibroblasts, CellTiter-Glo, primary screen (AID 1508586;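 active = mean z-score across replicates of 1.96 or higher in either the MELAS or the Rieske mutant cell line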;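 also: z relative to plate mean and SD of compound and empty wells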). The settings on record: low glucose.
The target in assay [13] is NAD(+) hydrolase SARM1 (Homo sapiens) (UniProt Q6SZW1). The assay can be described thus: blocking NAD cleavage by SARM1 SAM-TIR – cell lysate, NAD-Glo luminescence (AID 1508614;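 active = compound whose remaining NAD level is above about 45 nM, limit read from the data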;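 also: higher remaining NAD means stronger inhibition of SARM1 NADase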). The settings on record: SAM-TIR HEK293T lysate NADase, at 1 µM, stronger effect = higher value.
NAD(+) hydrolase SARM1 (Homo sapiens), sequence (Q6SZW1 whole entry, looked up, the tested form may be a part): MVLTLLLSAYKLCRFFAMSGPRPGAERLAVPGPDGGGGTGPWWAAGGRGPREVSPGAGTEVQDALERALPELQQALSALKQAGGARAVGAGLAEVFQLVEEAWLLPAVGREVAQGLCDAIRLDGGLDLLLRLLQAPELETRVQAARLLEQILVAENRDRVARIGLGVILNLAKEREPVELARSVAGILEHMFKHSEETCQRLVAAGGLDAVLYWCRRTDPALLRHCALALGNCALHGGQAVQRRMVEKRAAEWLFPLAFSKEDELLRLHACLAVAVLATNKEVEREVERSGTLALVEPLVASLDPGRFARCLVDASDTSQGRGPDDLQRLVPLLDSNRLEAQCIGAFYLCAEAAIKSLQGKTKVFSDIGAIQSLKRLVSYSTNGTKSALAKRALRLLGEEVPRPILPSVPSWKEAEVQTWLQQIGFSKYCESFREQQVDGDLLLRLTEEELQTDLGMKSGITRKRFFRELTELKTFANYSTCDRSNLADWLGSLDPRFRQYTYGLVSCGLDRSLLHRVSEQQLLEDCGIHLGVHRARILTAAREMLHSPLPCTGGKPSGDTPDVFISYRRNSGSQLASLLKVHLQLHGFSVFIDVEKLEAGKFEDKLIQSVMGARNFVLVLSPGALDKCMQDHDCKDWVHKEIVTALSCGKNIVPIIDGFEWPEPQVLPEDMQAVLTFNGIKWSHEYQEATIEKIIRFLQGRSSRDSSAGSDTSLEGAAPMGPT
Assay [14] has as its target Mitogen-activated protein kinase 7 (Homo sapiens) (UniProt Q13164). The assay can be described thus: Gal4-ERK5 driven luciferase induction – cell-based, HTS, primary screen (AID 1508626;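 active = luciferase signal above three times the same-plate solvent-only control wells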;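 also: luciferase driven by Gal4-ERK5 fusion binding five Gal4 sites before minimal TATA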). The following applies: HeLa Gal4-ERK5 transactivation, 18 h, at 5 µM, stronger effect = higher value.
The subject of another assay is F380Y. In words: BK channel mutant inhibitors and activators – cell-based, U2OS BacMam, thallium flux, beta subunits, selectivity assay, profiling panel (AID 1259406).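 Also: initial slope of Thallos dye fluorescence rise after thallium is added; log ratio against the mean of 0.3% DMSO vehicle wells on the same plate.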 The settings on record: U2OS BacMam BK variants, at 30 µM.
A further assay relates to F380Y/beta1. Described as above. The following applies: U2OS BacMam BK variants, at 30 µM.
The test system of a further assay is F380Y/beta2Delta. The description is as above. The following applies: U2OS BacMam BK variants, at 30 µM.
A further assay relates to F380Y/beta4. Described as above. The settings on record: U2OS BacMam BK variants, at 30 µM.
For assay [15], the target named is Calcium-activated potassium channel subunit alpha-1 (Homo sapiens) + Leucine-rich repeat-containing protein 26 (Homo sapiens) (UniProt Q12791+Q2I0M4). The description is as above. The following applies: U2OS BacMam BK variants, F380Y/Slo1WT/gamma1, at 30 µM.
Calcium-activated potassium channel subunit alpha-1 (Homo sapiens) + Leucine-rich repeat-containing protein 26 (Homo sapiens), sequence (Q2I0M4 whole entry, looked up, one chain of several): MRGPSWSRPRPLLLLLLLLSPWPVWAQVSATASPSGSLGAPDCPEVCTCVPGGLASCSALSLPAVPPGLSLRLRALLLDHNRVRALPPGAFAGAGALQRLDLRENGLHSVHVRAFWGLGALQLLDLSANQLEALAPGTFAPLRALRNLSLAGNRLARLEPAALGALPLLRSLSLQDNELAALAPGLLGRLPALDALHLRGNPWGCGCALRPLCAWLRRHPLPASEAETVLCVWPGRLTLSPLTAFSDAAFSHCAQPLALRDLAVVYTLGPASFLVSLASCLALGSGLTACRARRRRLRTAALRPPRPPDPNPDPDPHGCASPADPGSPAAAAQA
The mark [16] stands for this setting: measured here: epithelial PC-3E GFP cell survival.
Where [17] appears, read: measured here: mesenchymal TEM4-18 mCherry cell survival.
Where [18] appears, read: MELAS cybrid survival, CellTiter-Glo 48 h, stronger effect = higher value.
The mark [19] stands for this setting: Rieske KO mouse fibroblast survival, CellTiter-Glo 72 h.

Several values for one entry are separate records, joined by “and”; a condition that tells them apart may be missing. Identical values can stand only once. Activity calls are given as the source filed them.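 The calls were made as follows, unless noted: active = thallium flux through the channel raised or lowered by more than 3 SD from vehicle-only wells, actives on both sides; inactive = the rest.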

Mitogen-activated protein kinase 7 (Homo sapiens), sequence (Q13164 whole entry, looked up, the tested form may be a part): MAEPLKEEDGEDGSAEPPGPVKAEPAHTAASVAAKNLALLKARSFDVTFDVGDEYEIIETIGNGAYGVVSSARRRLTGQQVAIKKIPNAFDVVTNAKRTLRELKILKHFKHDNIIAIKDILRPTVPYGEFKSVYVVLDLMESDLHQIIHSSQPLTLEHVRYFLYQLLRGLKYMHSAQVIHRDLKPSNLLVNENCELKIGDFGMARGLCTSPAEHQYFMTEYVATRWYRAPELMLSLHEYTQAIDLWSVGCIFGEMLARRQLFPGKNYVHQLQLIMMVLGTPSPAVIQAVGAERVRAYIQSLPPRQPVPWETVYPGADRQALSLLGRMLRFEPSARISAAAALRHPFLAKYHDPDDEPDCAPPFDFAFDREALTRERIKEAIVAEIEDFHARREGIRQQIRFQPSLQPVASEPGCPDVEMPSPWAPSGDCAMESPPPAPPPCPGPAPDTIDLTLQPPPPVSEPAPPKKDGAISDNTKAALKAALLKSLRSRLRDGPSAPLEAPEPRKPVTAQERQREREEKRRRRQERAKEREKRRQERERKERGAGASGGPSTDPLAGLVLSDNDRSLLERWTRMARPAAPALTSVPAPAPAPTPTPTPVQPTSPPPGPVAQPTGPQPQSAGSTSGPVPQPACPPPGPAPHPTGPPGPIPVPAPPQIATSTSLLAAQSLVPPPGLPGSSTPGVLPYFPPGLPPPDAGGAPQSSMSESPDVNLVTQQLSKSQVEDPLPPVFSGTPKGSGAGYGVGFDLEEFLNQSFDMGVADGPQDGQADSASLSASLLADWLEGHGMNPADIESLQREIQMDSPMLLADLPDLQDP

One may read the inhibition as the change of the read-out against control, counted positive when it falls. As for `NS(=O)(=O)c1cc2c(cc1C(F)(F)F)NCNS2(=O)=O`, the nuclear beta-catenin stimulation was -1% (inactive) in assay [1] (at 10 µM) and 1% in assay [1] (stimulation, at 2 µM). For the same molecule, the insulin secretion stimulation in [2] was -0.5% (inactive). Moreover, in [3], the viability decrease was -8.5% (inactive). For the same molecule, in [4], the tube area decrease was -8.6% (inactive). The GLP1 secretion stimulation in assay [5] was 0.4% (inactive). Besides, in assay [6], the inhibition of viability is -2% (inactive). Besides, the values for the viability decrease (inhibition) in [7] and in assay [8] were 10.4% (inactive) and -13.4% (inactive), respectively. Moreover, in assay [9], the inhibition was -4.61% (inactive). For the same molecule, in [10], the mean signal is 224 (inactive). Moreover, the red/green cell ratio (normalised) in assay [11] is 1.07 (inactive). Also, the values for the normalised cell number in [11] (setting [16]) and in [11] (setting [17]) were 0.95 and 1.02, respectively. Besides, the z-score is 0.119 (inactive) in assay [12] (setting [18]) and 0.185 in [12] (setting [19]). In addition, in assay [13], the remaining NAD was 10 nM (inactive). In addition, the luciferase signal in assay [14] is 40 AU (inactive). The log fold change Tl+ flux was -0.0227 (inactive) in the assay with F380Y; 0.0232 (inactive) in the assay with F380Y/beta1; 0.0255 (inactive) in the assay with F380Y/beta2Delta; 0.0329 (inactive) in the assay with F380Y/beta4; -0.0239 (inactive) in assay [15].
Consider `CN(C)CCCN1c2ccccc2CCc2ccccc21`, for which the nuclear beta-catenin stimulation in assay [1] (at 10 µM) was 0.8% (inactive); in [1] (stimulation, at 2 µM), -0.2%. Besides, the insulin secretion stimulation in [2] is 5.55% (inactive). In assay [3], the viability decrease was 57.9% (active). In assay [4], the tube area decrease was 0.8% (inactive). Moreover, the GLP1 secretion stimulation in assay [5] is 10% (inactive). The inhibition of viability in assay [6] was 36.7% (inactive). The viability decrease (inhibition) in assay [7] is 70.5% (active); in assay [8], -1.6% (inactive). Besides, in assay [9], the inhibition was 2.5% (inactive). Further, in assay [10], the mean signal is 235 (inactive). In addition, in assay [11], the red/green cell ratio (normalised) is 1.07 (inactive). Further, the results for the normalised cell number in assay [11] (setting [16]) and in assay [11] (setting [17]) were 1.07 and 1.14, respectively. Also, the z-score in assay [12] (setting [18]) is -0.849 (inactive) and -0.557 (inactive); in [12] (setting [19]) it was 0.136 and -0.674. For the same molecule, the remaining NAD in [13] is 10 nM (inactive). Besides, the luciferase signal in assay [14] was 44 AU (inactive). For the same molecule, the log fold change Tl+ flux was 0.14 (active) in the assay on F380Y; 0.0217 (inactive) in the assay on F380Y/beta1; 0.118 (active) in the assay with F380Y/beta2Delta; 0.133 (active) in the assay on F380Y/beta4; 0.0488 (inactive) in assay [15].
In the case of `CCN(CC)CCOC(=O)C1(C2CCCCC2)CCCCC1`, the nuclear beta-catenin stimulation in assay [1] (at 10 µM) is 2.1% (inactive); in assay [1] (stimulation, at 2 µM), 1.1%. Moreover, the insulin secretion stimulation in assay [2] was 6.9% (inactive). In [3], the viability decrease is -64.7% (inactive). For the same molecule, the tube area decrease in assay [4] was -0.9% (inactive). The GLP1 secretion stimulation in assay [5] was 5.4% (inactive). In assay [6], the inhibition of viability was 36.5% (inactive). Further, the viability decrease (inhibition) in assay [7] is 84.8% (active); in [8] it was 34.2% (inactive). Further, the inhibition in assay [9] was 11.5% (inactive). In addition, the mean signal in assay [10] was 236 (inactive). The red/green cell ratio (normalised) in [11] is 1.32 (inactive). Further, the normalised cell number in assay [11] (setting [16]) came out at 1.25; in [11] (setting [17]) it was 1.66. Besides, the z-score is 0.288 (inactive) and 0.358 (inactive) in [12] (setting [18]); -0.235 and -0.17 in assay [12] (setting [19]). Also, in assay [13], the remaining NAD was 10 nM (inactive). The luciferase signal in [14] was 1050 AU (active). Moreover, the log fold change Tl+ flux in the assay on F380Y was 0.0289 (inactive); with F380Y/beta1 it was -0.0697 (inactive); in the assay with F380Y/beta2Delta it was 0.0166 (inactive); with F380Y/beta4, -0.0157 (inactive); in assay [15] it was -0.023 (inactive).

For the origin of these results see PubChem BioAssay.
